Source: PubChem BioAssay (several laboratories)
Measles_CPE – compounds protecting cells from measles virus cytopathic effect, primary screen, measles RdRp inhibitor project, single point, MLSMR library, absorbance; Measles virus-infected cells, CPE protection; protection (pct of control), % at 4 µM; 140,000 tested, 1.5% active; in the data active = protection mostly above about 24%, no sharp cut-off; inactive = mostly below about 26%
SDO1_yeast_rescue – growth rescue of sdo1-depleted yeast, primary screen, S. cerevisiae, bone marrow failure model | S. cerevisiae sdo1-depleted JHY4D growth rescue, OD600 30 h; stronger effect = higher value; pdr5 snq2 efflux-pump mutant strain | z-score at 10 µM | 140,000 tested, 0.21% active;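 active = z-score above 3 at both the 24 hr and the 30 hr optical density reads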;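 also: z-score against mean and SD of all compound wells on the same plate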
Phagocyt_inh – inhibitors of macrophage phagocytosis, primary screen, imaging, J774A.1 cells, IgG beads; J774A.1 macrophage IgG-bead phagocytosis; 110,000 tested, 0.07% active; inhibition, % at 5 µM;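 active = inhibition above the mean of the plate negative controls plus 5 SD, cut at about 13% in these data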;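 also: phagocytic index as fraction of beads internalized from green versus red external bead signal; plate controls were DMSO negative control for no effect and cytochalasin-D positive control for full effect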
sdo1_rescue_conf – SDO1-depleted yeast growth rescue, concentration-response, diseases of bone marrow failure, JHY4D, OD600 | OD recovery (concentration not given with the values) | shares compounds with SDO1_yeast_rescue | S. cerevisiae JHY4D (SDO1-depleted) growth rescue, 30 h; stronger effect = higher value; efflux-deficient strain, SNQ2 and PDR5 mutated | 440 tested, 44% active;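 active = yeast growth recovered at 30 hours, either rising with dose fitted slope above 0.001 or with average optical density gain above 0.07, some results past the limit were not filed as active; inactive = growth falling with dose or no effect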;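 also: gain in OD600 from 0 h to 30 h averaged across all seven doses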
* hit, by the source's call; / = no result given. Hits are enriched below; roughly 1.8% of the tested compounds scored in any of these assays.

SMILES Measles_CPE SDO1_yeast_rescue Phagocyt_inh sdo1_rescue_conf
C/C(=N\Nc1ccccc1)c1c(O)n(C)c(=O)n(C)c1=O 9 -0.75 -9 /
C[N+]1=C(/C=C/Nc2ccccc2)C(C)(C)c2ccccc21 7 6.2* -3 0.14*
O=C(N/N=C/c1c(O)n(CCC2=CCCCC2)c(=O)[nH]c1=O)c1ccccc1 3 1 -6 /
COc1nc(NC(C)C)nc(NC(C)C)n1 13 0.52 0 /
CN1/C(=C\C=C\C2=[N+](C)c3ccc4ccccc4c3C2(C)C)C(C)(C)c2ccccc21 2 -1.2 / /
Nc1ccccc1N=Cc1c(O)n(CCC2=CCCCC2)c(=O)[nH]c1=O 1 7.4* 1 0.059
